Measurements published in PubChem BioAssay AID565 (University of Pittsburgh Molecular Library Screening Center, 2006).
Out of some 65,000 compounds screened, about 1,200 (1.8%) were called active. This excerpt belongs to a sample that is enriched for actives. A number with no mark means an inactive call. Rule as the data show it: active = inhibition above about 50%; inactive = the rest.

Biological target: Gag-Pol polyprotein (Human immunodeficiency virus type 1 group M subtype B (isolate HXB2)) (UniProt P04585)
Assay: blockers of HIV-1 RNase H RNA/DNA cleavage – biochemical, fluorescence, primary screen (AID 565)
Conditions: RT-RNase H RNA/DNA duplex cleavage, at 10 µM, active compounds read high

Compound	inhibition
Cc1ccc(NC(=O)c2nc[nH]c2C(=O)N2CCCCC2)c(C(=O)c2ccccc2)c1	2.94%
Cc1nnc(SCCCn2c(N3CCCCC3)nc3c2c(=O)[nH]c(=O)n3C)s1	-3.25%
Cc1cc(C)nc(SCc2nnc(SCC(=O)Nc3ncc(C)s3)n2Cc2ccco2)n1	-40.5%
O=C(c1ccc2c(c1)OCO2)N1CCNc2ccccc2C1	-5.92%
COc1ccc(OC)c2c(N)c(C#N)c(C(F)(F)C(F)(F)F)nc12	-3.29%
CCOC(=O)CSc1nnc(-c2ccncc2)o1	-9.52%
CCCNS(=O)(=O)c1ccc2c(c1)CCCN2C(C)=O	-15.5%
COc1ccc(CCn2c(=N)c(C(=O)NCc3ccco3)cc3c(=O)n4cccc(C)c4nc32)cc1	64.2% (active)
Cc1cc(C)n(C(=O)c2ccc(S(=O)(=O)N3CCCC3)cc2)n1	-7.85%
CCC(CC)C(=O)Nc1cc(C(=O)OC)cc(C(=O)OC)c1	-9.62%
COc1ccccc1CNC(=O)CCCn1c(=O)c2ccccc2n(CC(=O)NC2CCCC2)c1=O	-18.8%
COc1ccc(-c2n[nH]c(C)c2-c2ccc(OC)c(OC)c2)c(O)c1	3.91%
O=C(CCSCCc1ccccn1)Nc1nccs1	-23.9%
COc1ccccc1NC(=O)C1=C(C)NC2=C(C(=O)CCC2)C1c1ccc(C)o1 (configuration not stated)	-19.4%
c1ccc(Cc2nn3c(Cn4cnc5ccccc54)nnc3s2)cc1	82.6% (active)
O=C(Nc1ccc(Oc2ccccc2)cc1)c1ccco1	-7.33%
Cc1csc(NC(=O)NC2(C(F)(F)F)Oc3ccccc3O2)n1	74.1% (active)
CCC(C)(C)NC(=O)C(c1cccn1C)N(Cc1ccc(C)cc1)C(=O)Cn1nnc2ccccc21 (configuration not stated)	50.2% (active)
O=C(O)c1cccc2c1C(=O)N(C1CCCCC1)C2	-4.3%
CCC(=NC1CC(C)(C)NC(C)(C)C1)C1=C(O)CC(C)(C)CC1=O	-6.23%
O=C1c2cccnc2C(=O)N1Cc1cccs1	-2.26%
Cc1cccc(N=C2NC(=O)CS2)c1C	-0.31%
COCCCNC(=O)Cn1cc(C(=O)C2CC2)c2ccccc21	-5.05%
N#CC(=C1SC=CS1)c1nc(-c2ccccc2)cs1	55.1% (active)
CCOC(=O)c1sc(NC(=O)C(CC)Sc2nccn2C)nc1C (configuration not stated)	7.42%
COCCN(C(=O)CCC(=O)Nc1ccccn1)C(C(=O)NCCC(C)C)c1ccc(OC)cc1 (configuration not stated)	3.89%
CCOC(=O)c1ccccc1NC(=O)CC1Nc2ccccc2NC1=O (configuration not stated)	71.6% (active)
